Test results as given in PubChem BioAssay (Tox21).
Records with an inconclusive call do not appear. Entries that show only a call come without a potency. Values without a mark were called inactive. Calls of active or inactive are those of the source. Calls come from the whole dose curve; as a rule, active = well fitted cell-killing curve with a large enough effect in the repeat runs; inconclusive = weak or mixed curves, or effect the other way; inactive = flat fitted curve, though single readings scatter.

Legend:
[1] = cAMP Responsive Elements (CRE) small molecule antagonists, cell-based qHTS assay: qHTS cell viability counter screen (AID 2060913); note: nearly all actives have a fitted effect of over 40% in size
Method in brief: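 Cytotoxicity counter screen multiplexed with the CRE-bla antagonist read: HEK293T cells in DMEM with dialyzed FBS and 25 mM HEPES were treated 3 hrs under 0.25 uM final NKH477, then viability measured by CellTiter-Glo luminescence.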

[2] = cAMP Responsive Elements (CRE) small molecule agonists, cell-based qHTS assay: qHTS cell viability counter screen (AID 2060914); note: potency is the fitted concentration of half-maximal effect;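 note: viability read after 3 h of compound exposure; nearly all actives have a fitted effect of over 50% in size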
Method in brief: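 HEK 293T CRE-bla; DMEM + 10% dialyzed FBS, 25 mM HEPES; 18 h pre-incubation; compound 3 h, 37 °C/5% CO2; CellTiter-Glo added after reporter read; luminescence after 30 min RT.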

SMILES	Potency [1]	Potency [2]	viability change, negative = cytotoxic [1]	activity change, negative = cytotoxicity [2]
CCC(CC)C(=O)O	inactive	inactive		
C=CN1CCCCCC1=O	inactive	inactive		
CCCCOCCOCCOCCO	inactive	inactive		
CCCCCOC(=O)CCCC	inactive	inactive		
c1ccc2cnncc2c1	inactive	inactive		
CS(=O)(=O)c1ccc(Cl)cc1	inactive	inactive		
CCCCCCCCCCC(CO)CCCCCCCC (configuration not stated)	inactive	inactive		
CC(=O)N(O)CCCCCNC(=O)CCC(=O)N(O)CCCCCNC(=O)CCC(=O)N(O)CCCCCN	inactive	inactive		
C1C2OC2C2C1C1CC2C2OC12 (configuration not stated)	inactive	inactive		
CC(=O)OCC(=O)[C@@]1(O)CCC2C3CCC4=CC(=O)CC[C@]4(C)C3[C@@H](O)C[C@@]21C (some centres not stated)	inactive	inactive		
C=COCC(C)C	inactive	inactive		
c1ccc2c(c1)-c1cccc3c1c-2cc1ccccc13	inactive	inactive		
CC[C@H]1OC(=O)[C@H](C)[C@@H](O[C@H]2C[C@@](C)(OC)[C@@H](O)[C@H](C)O2)[C@H](C)[C@@H](O[C@@H]2O[C@H](C)C[C@H](N(C)C)[C@H]2O)[C@](C)(O)C[C@@H](C)/C(=N\OCOCCOC)[C@H](C)[C@@H](O)[C@]1(C)O	inactive	36 µM (active)		
CN1[C@@H]2CC[C@H]1CC(OC(=O)C(O)c1ccccc1)C2 (some centres not stated)	inactive	inactive		
O=C(O)c1cc(C(=O)O)cc(S(=O)(=O)O)c1	inactive	inactive		
C[Si](C)(CCCN)O[Si](C)(C)CCCN	inactive	inactive		
CC(C)C/C=C(\C=O)c1ccccc1	inactive	inactive		
CC/C=C/CCO	inactive	inactive		
COc1cccc2c1C(=O)c1c(O)c3c(c(O)c1C2=O)C[C@@](O)(C(=O)CO)C[C@@H]3O[C@H]1C[C@H](N)[C@H](O)[C@H](C)O1	inactive	inactive		
C(=C\c1ccccc1)/CN1CCN(C(c2ccccc2)c2ccccc2)CC1	inactive	inactive		
CC(=O)NC(=O)c1ccccc1O	inactive	inactive		
CCN(CC)CCOCCOC(=O)C1(c2ccccc2)CCCC1	inactive	inactive		

SMILES	Potency [1]	Potency [2]	viability change, negative = cytotoxic [1]	activity change, negative = cytotoxicity [2]
CCCCOC(=O)/C=C\C(=O)OCCCC	inactive	inactive		
C=CCCCCCCCCCCCCCC			-1.45% [at 18.9 µM]	-8.5% [at 18.9 µM]
O=C(O)Cc1sc(-c2ccccc2)nc1-c1ccc(Cl)cc1	inactive	inactive		
N#Cc1cscn1	inactive	inactive		
CC(C)=CCOc1ccc(/C=C/C(=O)c2ccc(OCC=C(C)C)cc2OCC(=O)O)cc1	inactive	inactive		
NC(=O)NS(=O)(=O)c1ccc(N)cc1	inactive	inactive		
CCCCCCCCCCCCN(CCCCCCCCCCCC)CCCCCCCCCCCC	inactive	inactive		
OC[C@H]1O[C@@H]2O[C@H]3[C@H](O)[C@@H](O)[C@@H](O[C@H]4[C@H](O)[C@@H](O)[C@@H](O[C@H]5[C@H](O)[C@@H](O)[C@@H](O[C@H]6[C@H](O)[C@@H](O)[C@@H](O[C@H]7[C@H](O)[C@@H](O)[C@@H](O[C@H]1[C@H](O)[C@H]2O)O[C@@H]7CO)O[C@@H]6CO)O[C@@H]5CO)O[C@@H]4CO)O[C@@H]3CO	inactive	inactive		
CC(C)N1C(=O)c2ccccc2C1=O	inactive	inactive		
CCCCC(CC)COS(=O)(=O)O (configuration not stated)	inactive	inactive		
CC(C)C(=O)c1c(C(C)C)nn2ccccc12	inactive	inactive		
CCC[C@H](N[C@@H](C)C(=O)N1[C@H](C(=O)O)C[C@@H]2CCCC[C@@H]21)C(=O)OCC	inactive	inactive		
O=P(O)(O)C(O)(Cc1cccnc1)P(=O)(O)O	inactive	inactive		
CCCCCCCCCC/C=C/C#N	inactive	inactive		
Cc1cccc(NC(=S)N(C)C)c1	inactive	inactive		
COc1ccc(Cl)cc1C(=O)NCCc1ccc(S(=O)(=O)NC(=O)NC2CCCCC2)cc1	inactive	inactive		
CCCCOC(=O)[C@@H](C)Oc1ccc(Oc2ccc(C(F)(F)F)cn2)cc1	inactive	inactive		
OC[C@H]1O[C@@H](O[C@H]2[C@H](O)[C@@H](O)[C@H](O)O[C@@H]2CO)[C@H](O)[C@@H](O)[C@H]1O	inactive	inactive		
CC(C)c1nnc2ccc(-c3ocnc3-c3cc(F)ccc3F)cn12	inactive	inactive		
CCCCN(CCCC)CCCCCCN(CCCC)CCCC	inactive	inactive		
CCCc1c2oc(C(=O)O)cc(=O)c2cc2c(=O)cc(C(=O)O)n(CC)c12	inactive	inactive		
c1ccc2c(c1)CCC2	inactive	inactive		

SMILES	Potency [1]	Potency [2]	viability change, negative = cytotoxic [1]	activity change, negative = cytotoxicity [2]
COCc1c(C(C)C)nc(C(C)C)c(/C=C/[C@@H](O)C[C@@H](O)CC(=O)O)c1-c1ccc(F)cc1	inactive	inactive		
COc1ccc(C(=O)c2ccc(OC)cc2O)c(O)c1	inactive	inactive		
CCc1nccnc1C	inactive	inactive		
CNC(=O)c1ccccc1	inactive	inactive		
CCCCC(CC)CN1CN(CC(CC)CCCC)CC(C)(N)C1 (configuration not stated)	inactive	inactive		
CCC(CC)C(C)CCOC(C)=O (configuration not stated)	inactive	inactive		
Oc1cc(O)c(Cl)cc1Cl	inactive	inactive		
NCCCC[C@H](N[C@@H](CCc1ccccc1)C(=O)O)C(=O)N1CCC[C@H]1C(=O)O	inactive	inactive		
COC=O			-17.9% [at 8.39 µM]	-1.81% [at 8.39 µM]
Nc1ccn([C@@H]2O[C@H](CO)[C@@H](O)C2(F)F)c(=O)n1	inactive	inactive		
CC(COc1ccccc1)N(CCCl)Cc1ccccc1 (configuration not stated)	inactive	inactive		
O=C1NCC2(CCN(CCc3ccccc3)CC2)O1	inactive	inactive		
CC1C2CC(CC2C2CCCC(O)C2)C1(C)C (configuration not stated)	inactive	inactive		
CO[C@@]1(NC(=O)CSCC#N)C(=O)N2C(C(=O)O)=C(CSc3nnnn3C)CS[C@@H]21	inactive	inactive		
Fc1ccc(Br)cc1	inactive	inactive		
O=Cc1ccccc1S(=O)(=O)O	inactive	inactive		
CCCCCCC(=O)OCC	inactive	inactive		
CC(C)(C)OCC1CO1 (configuration not stated)	inactive	inactive		
CC(C)(C)C1CCC(O)CC1 (configuration not stated)	inactive	inactive		
CCOC(=O)OCC/C(SC(=O)OCC)=C(\C)N(C=O)Cc1cnc(C)nc1N	inactive	inactive		
O=C(O)Cc1ccc2c(c1)C(=O)c1ccccc1CO2	inactive	inactive		
CC(C)CCCC(C)N (configuration not stated)	inactive	inactive		
